Experimental data reported in the supplement of paper PMC10849652.
The full data set covers some 7,900 targets. This sample favours those with a hit. About 0.6% of all pairs of compound and target were hits.

Columns and labels:
Assay in all cases: log2 fold change, soluble protein after heating vs DMSO (PISA); higher = thermal stabilisation; K562 cells, 10 uM, 30 min; active = over 0.2 and 3.5 SD of the protein, either way, in both replicates (recomputed)
[1] = compound: C#Cc1cccc(Nc2ncnc3cc(OCCOC)c(OCCOC)cc23)c1 [erlotinib]
How it was run: (§1)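 For each measurement, 10 μM compound was applied for 30 min to K562 cells at 2×10^6 cells/mL. Aliquots were heated for 3 min across 48°C-58°C, pooled, and extracted in PBS with 0.5% NP-40 at 4°C; the supernatant after 21,000xg for 90 min was soluble protein. This was quantified by TMTpro 16plex LC-MS/MS with channel sums equalised, and thermal stability was reported relative to control samples from duplicates, on a log2 fold-change scale.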

[2] = compound: C/C(=N\NC(=O)C1=CC(=CC=C1)S(=O)(=O)N2CCOCC2)/C3=C(C=CC(=C3)Cl)O
How it was run: as §1

[3] = compound: C1=CC(=C(C=C1Cl)C2=NC3=NC=CN=C3C(=N2)NC4=CC=NC=C4)F
How it was run: as §1

[4] = compound: C1=CC(=CC=C1C2=NC3=C(N2)C=C(C=C3)C(=O)N)OC4=CC=C(C=C4)Cl
How it was run: as §1

[5] = compound: C1=CC2=C(C=CC(=C2)/C=C\3/C(=O)NC(=NCC4=CC=CS4)S3)N=C1
How it was run: as §1

[6] = compound: C1=CC2=NC=CN=C2C=C1/C=C/3\C(=O)NC(=O)S3
How it was run: as §1

[7] = compound: C1=CC=C(C=C1)C2=NC(=C(N2)C3=CC=NC=C3)C4=CC(=C(C=C4)Cl)O
How it was run: as §1

[8] = compound: C1=CC=C2C(=C1)C3=NNC4=CC=CC(=C43)C2=O
How it was run: as §1

[9] = compound: C1CCN(C1)C(=O)NC2=CC=CC(=C2)NC3=NC=C(C(=N3)NCCC4=CN=CN4)Br
How it was run: as §1

[10] = compound: C1CN(CCC1(CC2=CC=C(C=C2)Cl)N)C3=NC=NC4=C3C=CN4
How it was run: as §1

Measured: log2 fold change

OPHN1 (UniProt O60890)
inactive: [1] 0.022 | [2] -0.155 | [3] 0.101 | [4] -0.009 | [5] 0.24 | [6] 0.03 | [7] -0.007 | [8] 0.039 | [9] 0.044 | [10] 0.04

MITD1 (UniProt Q8WV92)
inactive: [1] 0.011 | [2] -0.009 | [3] 0.148 | [4] 0.037 | [5] 0.044 | [6] 0.036 | [7] -0.015 | [8] 0.101 | [9] 0.03 | [10] -0.024

MIS12 (UniProt Q9H081)
inactive: [1] 0.103 | [2] 0.083 | [3] 0.012 | [4] 0.002 | [5] 0.107 | [6] 0.052 | [7] -0.063 | [8] -0.018 | [9] -0.16 | [10] -0.016

NDUFS7 (UniProt O75251)
UniProt O75251, sequence (O75251 whole entry, looked up): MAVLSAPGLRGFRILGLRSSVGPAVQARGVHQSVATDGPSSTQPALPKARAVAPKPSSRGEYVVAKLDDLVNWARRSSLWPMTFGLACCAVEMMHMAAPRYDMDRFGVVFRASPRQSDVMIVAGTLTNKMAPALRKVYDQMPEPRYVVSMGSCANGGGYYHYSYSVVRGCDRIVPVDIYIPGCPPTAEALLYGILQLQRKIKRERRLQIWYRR
inactive: [1] 0.129 | [2] -0.011 | [3] 0.039 | [4] -0.011 | [5] 0.062 | [6] 0.038 | [7] -0.052 | [8] 0.035 | [9] 0.045 | [10] 0.011

NKAP (UniProt Q8N5F7)
UniProt Q8N5F7, sequence (Q8N5F7 whole entry, looked up): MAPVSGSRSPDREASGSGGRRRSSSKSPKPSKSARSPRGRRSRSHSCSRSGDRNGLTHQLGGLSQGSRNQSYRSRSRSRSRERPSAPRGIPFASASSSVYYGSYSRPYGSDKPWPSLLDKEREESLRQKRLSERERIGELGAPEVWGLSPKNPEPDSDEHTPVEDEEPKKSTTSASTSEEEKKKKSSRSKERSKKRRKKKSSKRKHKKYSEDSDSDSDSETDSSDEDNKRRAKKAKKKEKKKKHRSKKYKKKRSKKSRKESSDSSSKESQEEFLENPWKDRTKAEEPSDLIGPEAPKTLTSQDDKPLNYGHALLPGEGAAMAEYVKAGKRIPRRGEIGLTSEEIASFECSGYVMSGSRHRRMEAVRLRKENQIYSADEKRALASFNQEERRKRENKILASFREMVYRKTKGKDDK
inactive: [1] 0.029 | [2] 0.023 | [3] -0.041 | [4] 0.041 | [5] -0.189 | [6] -0.047 | [7] -0.085 | [8] -0.051 | [9] -0.064 | [10] -0.007

NHLRC2 (UniProt Q8NBF2)
inactive: [1] 0.035 | [2] 0 | [3] -0.059 | [4] 0.057 | [5] 0.065 | [6] -0.074 | [7] -0.114 | [8] 0.042 | [9] 0.051 | [10] 0.001

MYH11 isoform 2 (UniProt P35749)
UniProt P35749, sequence (P35749 whole entry, looked up): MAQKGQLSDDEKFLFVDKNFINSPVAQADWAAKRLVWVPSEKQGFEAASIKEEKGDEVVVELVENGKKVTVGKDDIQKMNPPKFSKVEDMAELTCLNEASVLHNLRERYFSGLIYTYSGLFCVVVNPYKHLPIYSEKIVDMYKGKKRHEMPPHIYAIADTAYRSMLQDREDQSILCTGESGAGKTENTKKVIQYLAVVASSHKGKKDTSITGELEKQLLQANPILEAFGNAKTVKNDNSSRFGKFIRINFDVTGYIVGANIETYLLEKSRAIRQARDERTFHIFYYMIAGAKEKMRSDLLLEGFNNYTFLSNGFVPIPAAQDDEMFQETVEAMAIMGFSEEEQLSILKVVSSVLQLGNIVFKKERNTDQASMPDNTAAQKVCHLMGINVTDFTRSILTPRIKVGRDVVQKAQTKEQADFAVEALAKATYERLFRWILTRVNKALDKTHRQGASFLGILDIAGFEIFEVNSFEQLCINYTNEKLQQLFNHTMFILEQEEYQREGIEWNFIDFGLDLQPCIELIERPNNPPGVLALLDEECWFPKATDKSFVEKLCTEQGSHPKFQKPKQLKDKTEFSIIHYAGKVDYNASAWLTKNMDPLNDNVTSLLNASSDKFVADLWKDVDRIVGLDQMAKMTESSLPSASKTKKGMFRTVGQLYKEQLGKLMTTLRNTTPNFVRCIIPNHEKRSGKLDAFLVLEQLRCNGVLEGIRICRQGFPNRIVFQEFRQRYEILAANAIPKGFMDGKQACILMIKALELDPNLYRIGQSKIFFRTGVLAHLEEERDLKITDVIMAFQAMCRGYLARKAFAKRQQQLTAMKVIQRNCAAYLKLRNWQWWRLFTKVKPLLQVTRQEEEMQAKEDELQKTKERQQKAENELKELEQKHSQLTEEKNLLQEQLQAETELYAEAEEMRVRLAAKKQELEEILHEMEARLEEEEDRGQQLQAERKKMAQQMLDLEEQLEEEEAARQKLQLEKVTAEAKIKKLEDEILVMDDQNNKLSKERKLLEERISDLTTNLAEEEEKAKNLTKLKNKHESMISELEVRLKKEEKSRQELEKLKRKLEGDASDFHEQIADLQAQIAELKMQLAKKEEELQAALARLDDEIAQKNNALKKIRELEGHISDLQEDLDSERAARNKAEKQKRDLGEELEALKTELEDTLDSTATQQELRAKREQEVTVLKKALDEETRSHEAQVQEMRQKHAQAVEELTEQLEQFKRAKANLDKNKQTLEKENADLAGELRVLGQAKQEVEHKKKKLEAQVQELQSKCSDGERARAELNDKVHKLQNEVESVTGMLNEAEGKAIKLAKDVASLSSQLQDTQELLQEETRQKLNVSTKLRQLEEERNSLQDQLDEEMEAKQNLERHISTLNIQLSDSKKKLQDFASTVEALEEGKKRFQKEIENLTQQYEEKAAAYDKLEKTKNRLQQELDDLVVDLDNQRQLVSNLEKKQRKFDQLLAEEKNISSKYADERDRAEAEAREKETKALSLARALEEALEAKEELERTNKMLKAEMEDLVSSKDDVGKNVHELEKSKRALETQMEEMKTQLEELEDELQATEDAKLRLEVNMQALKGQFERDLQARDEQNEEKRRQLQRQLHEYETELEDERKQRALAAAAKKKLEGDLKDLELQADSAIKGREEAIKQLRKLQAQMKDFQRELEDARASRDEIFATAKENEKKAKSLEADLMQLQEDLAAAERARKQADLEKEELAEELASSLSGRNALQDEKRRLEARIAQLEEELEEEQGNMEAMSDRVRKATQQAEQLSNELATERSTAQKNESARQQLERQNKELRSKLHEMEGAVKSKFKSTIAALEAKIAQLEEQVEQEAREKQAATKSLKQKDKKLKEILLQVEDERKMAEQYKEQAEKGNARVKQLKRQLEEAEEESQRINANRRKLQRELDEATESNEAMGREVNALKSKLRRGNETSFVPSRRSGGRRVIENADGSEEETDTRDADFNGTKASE
inactive: [1] 0.046 | [2] -0.081 | [3] 0.096 | [4] 0.02 | [5] 0.032 | [6] 0.018 | [7] -0.026 | [8] 0.036 | [9] -0.046 | [10] 0.028

MKRN2 (UniProt Q9H000)
inactive: [1] -0.038 | [2] 0.057 | [3] -0.16 | [4] 0.013 | [5] -0.058 | [6] 0.002 | [7] -0.011 | [8] -0.052 | [9] -0.085 | [10] 0.061

NEDD4 isoform 4 (UniProt P46934)
inactive: [1] -0.024 | [2] 0.067 | [3] 0.048 | [4] -0.011 | [5] 0.052 | [6] 0.066 | [7] 0.048 | [8] -0.001 | [9] 0.003 | [10] -0.053

NCK1 (UniProt P16333)
inactive: [1] 0.045 | [2] 0.206 | [3] -0.066 | [4] 0 | [5] 0.179 | [6] -0.019 | [7] -0.084 | [8] 0 | [9] -0.135 | [10] -0.081

MRPS25 (UniProt P82663)
inactive: [1] -0.069 | [2] -0.023 | [3] -0.022 | [4] 0.084 | [5] -0.048 | [6] 0 | [7] 0.083 | [8] 0.061 | [9] -0.036 | [10] -0.068

NUMBL (UniProt Q9Y6R0)
inactive: [1] -0.001 | [2] 0.021 | [3] -0.026 | [4] -0.095 | [5] 0.085 | [6] -0.047 | [7] 0.042 | [8] 0.056

NUP107 (UniProt P57740)
inactive: [1] -0.05 | [2] 0.004 | [3] -0.128 | [4] 0.063 | [5] 0.04 | [6] 0.065 | [7] -0.037 | [8] -0.192 | [9] -0.145 | [10] -0.005

NSMCE2 (UniProt Q96MF7)
UniProt Q96MF7, sequence (Q96MF7 whole entry, looked up): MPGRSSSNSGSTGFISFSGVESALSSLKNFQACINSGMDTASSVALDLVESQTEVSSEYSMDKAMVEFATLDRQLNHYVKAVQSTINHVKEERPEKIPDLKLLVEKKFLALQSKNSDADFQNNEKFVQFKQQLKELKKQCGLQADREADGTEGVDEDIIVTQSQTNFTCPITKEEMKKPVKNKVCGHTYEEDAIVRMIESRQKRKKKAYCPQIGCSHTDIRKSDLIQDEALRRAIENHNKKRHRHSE
inactive: [1] -0.076 | [2] 0.012 | [3] -0.078 | [4] 0.009 | [5] 0.023 | [6] -0.096 | [7] 0.04 | [8] -0.058 | [9] -0.001 | [10] 0.008

NFYC (UniProt Q13952)
inactive: [1] 0.014 | [2] 0.004 | [3] 0.016 | [4] -0.006 | [5] 0.059 | [6] 0.007 | [7] 0.007 | [8] 0.01 | [9] -0.034 | [10] -0.042

MSH2 (UniProt P43246)
UniProt P43246, sequence (P43246 whole entry, looked up): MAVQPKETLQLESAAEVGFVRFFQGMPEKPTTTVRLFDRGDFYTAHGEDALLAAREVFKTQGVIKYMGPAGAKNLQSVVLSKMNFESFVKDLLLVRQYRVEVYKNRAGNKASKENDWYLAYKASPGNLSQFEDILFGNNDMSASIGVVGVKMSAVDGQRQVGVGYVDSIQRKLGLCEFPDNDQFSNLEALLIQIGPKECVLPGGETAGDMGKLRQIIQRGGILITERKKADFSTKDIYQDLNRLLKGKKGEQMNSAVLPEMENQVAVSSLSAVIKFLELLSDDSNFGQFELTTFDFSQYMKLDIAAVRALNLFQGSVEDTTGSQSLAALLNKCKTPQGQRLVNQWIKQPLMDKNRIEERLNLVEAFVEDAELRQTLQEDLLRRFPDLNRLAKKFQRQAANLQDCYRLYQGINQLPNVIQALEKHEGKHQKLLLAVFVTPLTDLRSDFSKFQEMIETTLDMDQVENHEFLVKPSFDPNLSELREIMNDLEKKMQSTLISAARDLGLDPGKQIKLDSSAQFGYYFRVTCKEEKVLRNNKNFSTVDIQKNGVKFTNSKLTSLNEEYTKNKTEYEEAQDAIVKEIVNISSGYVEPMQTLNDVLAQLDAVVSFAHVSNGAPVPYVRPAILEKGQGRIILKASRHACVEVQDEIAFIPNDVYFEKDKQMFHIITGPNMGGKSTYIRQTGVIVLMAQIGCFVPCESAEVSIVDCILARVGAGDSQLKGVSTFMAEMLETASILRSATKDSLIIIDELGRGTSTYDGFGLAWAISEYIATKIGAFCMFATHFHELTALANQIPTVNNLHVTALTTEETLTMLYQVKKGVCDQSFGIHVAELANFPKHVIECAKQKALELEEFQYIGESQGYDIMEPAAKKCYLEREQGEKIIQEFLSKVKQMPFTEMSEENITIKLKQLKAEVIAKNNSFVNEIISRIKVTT
inactive: [1] 0.038 | [2] 0.109 | [3] 0.066 | [4] -0.004 | [5] 0.037 | [6] 0.025 | [7] -0.016 | [8] 0.035 | [9] -0.064 | [10] -0.059

MT-ND1 (UniProt P03886)
UniProt P03886, sequence (P03886 whole entry, looked up): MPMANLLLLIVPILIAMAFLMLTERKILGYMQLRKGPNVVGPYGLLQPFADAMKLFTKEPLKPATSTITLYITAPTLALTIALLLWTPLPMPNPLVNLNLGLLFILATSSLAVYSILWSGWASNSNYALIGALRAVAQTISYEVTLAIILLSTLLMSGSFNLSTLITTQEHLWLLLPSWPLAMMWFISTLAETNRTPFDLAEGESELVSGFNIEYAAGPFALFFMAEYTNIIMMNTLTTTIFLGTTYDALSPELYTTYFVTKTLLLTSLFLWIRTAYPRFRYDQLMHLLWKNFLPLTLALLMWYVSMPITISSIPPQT
inactive: [1] -0.075 | [2] 0.031 | [3] -0.028 | [4] 0.097 | [5] -0.005 | [6] 0.032 | [7] 0.053 | [8] 0.12 | [9] -0.187 | [10] 0.018

MSL1 (UniProt Q68DK7)
inactive: [1] 0.185 | [3] 0.106 | [4] -0.193 | [5] 0.069 | [6] -0.033 | [7] 0.066 | [8] -0.026
active: [2] -0.603

MTHFS (UniProt P49914)
inactive: [1] 0.01 | [2] 0.062 | [3] 0.055 | [4] -0.003 | [5] 0.034 | [6] -0.024 | [7] 0.026 | [8] 0.083 | [9] -0.014 | [10] -0.12

NECTIN2 isoform 2 (UniProt Q92692)
UniProt Q92692, sequence (Q92692 whole entry, looked up): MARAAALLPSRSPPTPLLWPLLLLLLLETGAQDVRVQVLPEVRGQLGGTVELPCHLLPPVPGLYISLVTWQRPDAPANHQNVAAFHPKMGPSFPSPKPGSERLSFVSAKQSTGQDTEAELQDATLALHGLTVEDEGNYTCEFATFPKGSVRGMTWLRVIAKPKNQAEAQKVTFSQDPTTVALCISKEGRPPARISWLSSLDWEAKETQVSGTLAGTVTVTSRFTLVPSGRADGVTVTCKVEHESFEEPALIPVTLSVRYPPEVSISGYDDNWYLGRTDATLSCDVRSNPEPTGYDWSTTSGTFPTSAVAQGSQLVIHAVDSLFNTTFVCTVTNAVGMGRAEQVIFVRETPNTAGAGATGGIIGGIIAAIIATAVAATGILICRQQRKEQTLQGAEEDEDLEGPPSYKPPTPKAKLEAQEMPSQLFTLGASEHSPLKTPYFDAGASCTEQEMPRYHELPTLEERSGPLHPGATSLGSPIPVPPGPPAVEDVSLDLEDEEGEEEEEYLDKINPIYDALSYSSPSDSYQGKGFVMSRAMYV
inactive: [1] -0.151 | [2] 0.006 | [3] -0.386 | [4] 0.117 | [5] 0.168 | [6] -0.345 | [7] -0.029 | [8] -0.034

OAT (UniProt P04181)
inactive: [1] 0.063 | [2] 0.099 | [3] 0.045 | [4] -0.091 | [5] 0.042 | [6] -0.151 | [7] -0.183 | [8] -0.001 | [9] -0.037 | [10] -0.023

OSTC (UniProt Q9NRP0)
UniProt Q9NRP0, sequence (Q9NRP0 whole entry, looked up): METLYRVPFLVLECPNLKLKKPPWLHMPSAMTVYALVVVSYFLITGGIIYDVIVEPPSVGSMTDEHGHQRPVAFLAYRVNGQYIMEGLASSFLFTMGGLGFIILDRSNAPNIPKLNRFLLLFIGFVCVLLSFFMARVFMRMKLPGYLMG
inactive: [1] 0.021 | [2] 0.024 | [3] 0.022 | [4] 0.017 | [5] 0.004 | [6] -0.001 | [7] 0.014 | [8] 0.048 | [9] -0.041 | [10] 0.088

MT-ATP6 (UniProt P00846)
UniProt P00846, sequence (P00846 whole entry, looked up): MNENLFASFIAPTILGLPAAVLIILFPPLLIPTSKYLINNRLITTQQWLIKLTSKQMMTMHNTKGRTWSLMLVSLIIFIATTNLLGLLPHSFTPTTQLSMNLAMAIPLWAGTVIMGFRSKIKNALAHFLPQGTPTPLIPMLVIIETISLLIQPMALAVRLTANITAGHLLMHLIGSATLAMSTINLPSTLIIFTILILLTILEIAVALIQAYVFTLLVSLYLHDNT
inactive: [1] 0.207 | [2] 0.146 | [3] -0.042 | [4] -0.07 | [5] -0.078 | [6] -0.391 | [7] -0.048 | [8] -0.017 | [9] -0.073 | [10] -0.042

PACS1 (UniProt Q6VY07)
inactive: [1] 0.027 | [2] 0.036 | [3] -0.049 | [4] 0.01 | [5] 0.016 | [6] -0.077 | [7] -0.039 | [8] -0.084 | [9] -0.048 | [10] -0.063

NGLY1 (UniProt Q96IV0)
inactive: [1] 0.035 | [2] -0.06 | [3] -0.036 | [4] -0.014 | [5] 0.17 | [6] 0.023 | [7] -0.001 | [8] 0.045 | [9] -0.023 | [10] -0.024

NT5DC1 (UniProt Q5TFE4)
inactive: [1] 0.071 | [2] 0.001 | [3] 0.087 | [4] -0.019 | [5] 0.087 | [6] -0.008 | [7] 0.02 | [8] 0.02 | [9] 0.008 | [10] 0.028

MRPS33 (UniProt Q9Y291)
inactive: [1] 0.023 | [2] -0.018 | [3] -0.129 | [4] 0.021 | [5] 0.019 | [6] 0.032 | [7] -0.043 | [8] 0.018 | [9] 0.026 | [10] -0.133

MYO19 (UniProt Q96H55)
inactive: [1] 0.032 | [2] -0.047 | [3] -0.103 | [4] -0.114 | [5] 0.011 | [6] 0.093 | [7] 0.027 | [8] 0.07

MRPL47 (UniProt Q9HD33)
inactive: [1] -0.189 | [2] -0.107 | [3] -0.098 | [4] 0.096 | [5] -0.002 | [6] -0.047 | [7] -0.012 | [8] 0.094 | [9] -0.004 | [10] -0.273

MON1B (UniProt Q7L1V2)
inactive: [1] 0.016 | [2] 0.04 | [3] -0.021 | [4] 0.023 | [5] 0.089 | [6] -0.01 | [7] 0.066 | [8] -0.004 | [9] -0.005 | [10] -0.006
